Laboratory results published in PubChem BioAssay.
A number with no mark means an inactive call. How the calls were made is not given here.

The compounds below were run against Pantothenate synthetase (Mycobacterium tuberculosis (strain ATCC 25618 / H37Rv)) (UniProt P9WIL5) (assay: Coupled enzyme confirmation of inhibitors against recombinant Mtb PanC (AID 375;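 further: 0% = full reaction with vehicle and 100% = no enzyme background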)). Settings: coupled enzyme assay; at 10 µM, hits give high values.
Chain of Pantothenate synthetase (Mycobacterium tuberculosis (strain ATCC 25618 / H37Rv)) (P9WIL5 whole entry, looked up): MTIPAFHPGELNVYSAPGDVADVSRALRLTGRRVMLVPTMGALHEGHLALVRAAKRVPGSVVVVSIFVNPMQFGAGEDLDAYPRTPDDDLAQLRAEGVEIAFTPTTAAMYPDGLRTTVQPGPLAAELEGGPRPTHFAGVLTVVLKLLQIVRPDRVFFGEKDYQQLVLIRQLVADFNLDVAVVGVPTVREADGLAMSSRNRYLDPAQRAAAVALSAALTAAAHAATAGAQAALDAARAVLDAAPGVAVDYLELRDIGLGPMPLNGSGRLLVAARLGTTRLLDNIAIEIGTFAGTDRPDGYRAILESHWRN

Row | Structure (SMILES) | inhibition [%]
1 | O=C(CSc1nnc(CNC(=O)c2c(F)cccc2Cl)o1)c1ccccc1 | 0
2 | O=C(NCCSCc1ccco1)Nc1cccc(Cl)c1 | 3
3 | Cn1c(=O)c2c(nc(Br)n2CCSc2nnnn2-c2ccccc2)n(C)c1=O | 0
4 | Cc1ccccc1OCCn1c(=O)oc2ccccc21 | 2
5 | CCOC(=O)c1cc2c(=O)n3cccc(C)c3nc2n(CC2CCCO2)c1=NC(C)=O (stereo not given) | 7
6 | COC(=O)C1=C(C)NC(C)=C(C(=O)OC)C1C(=O)OC1CCCCC1=O (stereo not given) | 0
7 | CC(=O)NC1=NC(=O)/C(=C/N2CCCCC2)S1 | 8
8 | Cc1nnc2ccc(N3CCN(c4cccc(C(F)(F)F)c4)CC3)nn12 | 0
9 | O=C(Nc1ccccc1)N(Cc1cccnc1)Cc1ccco1 | 0
10 | COc1ccc(N2CCN(Cc3nc4c(c(=O)n(C)c(=O)n4C)n3Cc3ccccc3C)CC2)cc1 | 7
11 | CCCCOc1ccc(C(=O)Nc2ccc(N3CCN(C(=O)C(C)C)CC3)cc2)cc1 | 6
12 | Cc1cc(=O)oc2c(CN3CCN(C)CC3)c(O)c(Cl)cc12 | 7
13 | O=C(Nc1ccc2c(c1)OCO2)c1cc2ncc(Br)cn2n1 | 3
14 | CCOC(=O)C(NCc1ccccc1OC)(NC(C)=O)C(F)(F)F (stereo not given) | 0
15 | Cc1ccc(C)c(N2CCN(S(=O)(=O)c3ccc4c(c3)OCCO4)CC2)c1 | 4
16 | CCC(=O)/C=C1\Sc2ccc(OC)cc2N1CCO | 3
17 | CC(=O)N1CCN=C1SCc1ccc(Br)cc1 | 4
18 | Cc1cc(C)c(C#N)c(SCc2[nH]nc3c2C(c2ccccc2)C(C#N)=C(N)O3)n1 (stereo not given) | 0
19 | Cc1ccc(S(=O)(=O)N[C@@H](C)C(=O)N2CCC(C(=O)N3CCC[C@H]3C(=O)O)CC2)cc1 | 0
20 | Cc1ccc2c(C)nc(NC3=NCN(C(C)C)CN3)nc2c1 | 0

Row | Structure (SMILES) | inhibition [%]
21 | CCCCNC(=O)Nc1ccnn1C1CCCCC1 | 1
22 | Cc1cc(C)c2oc(=O)cc(CN3CCOCC3)c2c1 | 0
23 | CCOc1cccc(C(=O)N(Cc2ccco2)C2CCS(=O)(=O)C2)c1 (stereo not given) | 6
24 | COc1cccc(C2=Nn3c(nnc3-c3ccccc3O)SC2)c1 | 1
25 | CCC12CN3CC(CC)(CN(C1)C3c1ccc(OC(C)C)cc1)C2=O (stereo not given) | 9
26 | COc1ccc(CNc2oc(-c3cccc4ccccc34)nc2C#N)cc1 | 0
27 | COC(=O)Oc1c(Br)c(=O)oc2ccccc12 | 0
28 | O=C(c1cccs1)N(Cc1ccco1)Cc1cc2ccccc2[nH]c1=O | 0
29 | CCc1nnc(NC(=O)c2ccc(S(=O)(=O)NCC(C)C)cc2)s1 | 0
30 | Cn1c(=O)c2c(nc(NCCCO)n2CCc2ccccc2)n(C)c1=O | 0
31 | CC(C)Cn1cc(C(=O)NCC2CCCO2)c2c3ccccc3n(C)c2c1=O (stereo not given) | 4
32 | CCOC(=O)c1ccc(-n2c(C)nc3c(cnn3-c3ccccc3C)c2=O)cc1 | 0
33 | CCC(C)(NC(=O)c1ccc(=O)[nH]c1)C(=O)NC1CCCC1 (stereo not given) | 0
34 | CCOC(=O)N1CCC(NC(=O)CCC(=O)N2CC(C)Oc3ccc(Cl)cc32)CC1 (stereo not given) | 2
35 | CC(=O)O[C@]1(C(C)=O)CC[C@H]2[C@@H]3C=C(C)C4=CC(=O)CC[C@]4(C)[C@H]3CC[C@@]21C | 0
36 | Cc1c(C(=O)NCc2cccnc2)sc2ncn(CC(=O)N3CCCCC3C)c(=O)c12 (stereo not given) | 0
37 | Cn1c(=O)n(Cc2ccccc2)c(=O)c2c1nc(NCC1CCCO1)n2Cc1ccccc1 (stereo not given) | 0
38 | Cc1cc(C)cc(-n2nnc(C(=O)NCc3ccc4c(c3)OCO4)c2N)c1 | 0
39 | CCOC(=O)c1sc2ncn(/N=C/N(C)C)c(=O)c2c1C | 8
40 | Cc1cccc(OCCCc2c(C)n[nH]c2C)c1 | 0
